The full ranking holds about 35,000 sequences; the median of “fluorescence intensity (a.u.)” is about 10,000, and the highest 2% start at about 52,000. Many of the other results were omitted from the sample, so the highest values are more common in it than they were.

The target in this assay is T1, OsWOX13 (Oryza sativa, UniProt Q5QMM3 1-267).
T1 sequence: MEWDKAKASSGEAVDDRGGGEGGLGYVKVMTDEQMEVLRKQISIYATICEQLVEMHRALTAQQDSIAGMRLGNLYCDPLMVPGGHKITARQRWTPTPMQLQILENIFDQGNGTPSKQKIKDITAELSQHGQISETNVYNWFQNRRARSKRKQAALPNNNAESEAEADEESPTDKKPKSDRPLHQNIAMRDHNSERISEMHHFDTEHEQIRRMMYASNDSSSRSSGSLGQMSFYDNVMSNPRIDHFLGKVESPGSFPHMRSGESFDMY
As to the kind of experiment: protein-binding microarray (RPBM); PBS, 2% BSA, 51.3 ng/ul salmon testes DNA, 50 uM zinc acetate, 200 nM TF, 25 C, 1 h; high values mean tight binding. Conditions: protein: recombinant; tags: N-terminal polyhistidine and DsRed monomer fusion (pET32a); label: CyDye5-dUTP incorporated in the synthesized complementary strand; 3' TTTTT single-stranded linker to array surface; dsDNA, one strand shown. The essentials:
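Per-feature fluorescence intensity (arbitrary units), read on an Axon 4000B scanner, is the binding signal. Transcription factors carrying an N-terminal polyhistidine tag and DsRed fusion were expressed in E. coli BL21-CodonPlus and purified on Ni–NTA. A custom Agilent array, made double-stranded by primer extension with Cy5-dUTP and blocked with 2% BSA, was incubated with 200 nM protein in PBS, 2% BSA, salmon testes DNA and 50 µM zinc acetate at 25 °C for 1 h and then washed.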
Regarding “TGCTTTGATTTTACGTCACATACACATGGTGATGCTTCAACGGAGTCACCTAGTGCAG”, the binding signal was 6250 fluorescence intensity (a.u.).
For “AAACTTCATTTAGTAGATTGATTTTCTTAACCGAATATAGCGGAGTCACCTAGTGCAG”, the binding signal was 9560 fluorescence intensity (a.u.).
With “AGCTGCATATATTGATTGACAGGTGTACCGATTCCTTATGCGGAGTCACCTAGTGCAG”, the binding signal was 54400 fluorescence intensity (a.u.).
Take “TACTAATTACTACTAACCGTTAAAAGTAGCCGCCGGTTAACGGAGTCACCTAGTGCAG”: the binding signal was 17800 fluorescence intensity (a.u.).
For the sequence “AGTTATGTAATTGGATCATGAGTAGATATACATGTGTGCTCGGAGTCACCTAGTGCAG”, the binding signal is 29300 fluorescence intensity (a.u.).
The same measure for “GTGATCACCCTTTGATTGACCCGCACCCGCATCCCTTTCCCGGAGTCACCTAGTGCAG”: 35500 fluorescence intensity (a.u.); for “ATTGGACCTGAACACTGCTAATTAATTGGTATAAGTCATCCGGAGTCACCTAGTGCAG”: 8360 fluorescence intensity (a.u.); for “TTAAAAGTTTGATTGAAATTGGAACGATGTGATGGAAAAGCGGAGTCACCTAGTGCAG”: 22400 fluorescence intensity (a.u.).
Then “TTATGATTTCAAGGTTAATGCTGCAGTTTCAAACAAGTTACGGAGTCACCTAGTGCAG”, with 3480 fluorescence intensity (a.u.); and “CCATAATTTTGCAAAGACATCAAACCAAATAAAACCAATGCGGAGTCACCTAGTGCAG”, with 6680 fluorescence intensity (a.u.); and “GATTAATTAATTAATCTCAATGATGGTAAATACATTCCCACGGAGTCACCTAGTGCAG”, with 63100 fluorescence intensity (a.u.).
Take “ATATAGATTTACGTTGGATTTATACTGATTCTAACCAAATCGGAGTCACCTAGTGCAG”: the binding signal was 13600 fluorescence intensity (a.u.).
The same measure for “CCTCGCGCGCAGATAATTATCACAACTTATGGGGAGCTTGCGGAGTCACCTAGTGCAG”: 3290 fluorescence intensity (a.u.); for “TACTAATGATTTTATGTAGAACATCATCACATATCTTATACGGAGTCACCTAGTGCAG”: 15800 fluorescence intensity (a.u.).
Then “GGATGTCATGATAATTGACTTATGACAATGTGATTATTTCCGGAGTCACCTAGTGCAG”, with 19700 fluorescence intensity (a.u.); and “GTGATAATGTCCATCAATCTAGCAAATCATTCTCACAACGCGGAGTCACCTAGTGCAG”, with 26800 fluorescence intensity (a.u.).
“TGCAATAAATTATAGATGACTGAACATTTACACTCTACAGCGGAGTCACCTAGTGCAG”: the binding signal is 15300 fluorescence intensity (a.u.).
Regarding “ATAATTAGACTTCTTGTTGCCTTCACCTATTTTAACACATCGGAGTCACCTAGTGCAG”, the binding signal was 13000 fluorescence intensity (a.u.).
The same measure for “GGCGTTAATCACGTGATGGGCATGGATAGTGATTTAGATTCGGAGTCACCTAGTGCAG”: 13900 fluorescence intensity (a.u.); for “ATTTATTAATATTAATATTATTGTGGGAAATTTTAGAATGCGGAGTCACCTAGTGCAG”: 3460 fluorescence intensity (a.u.); for “AGTGACCTCAATTGATCATTCCCTCATCCTTTAGTCAAGCCGGAGTCACCTAGTGCAG”: 3990 fluorescence intensity (a.u.).
As for “AAACCATTAGCGCATAATTTATTGAGTTTTAATTATTTCACGGAGTCACCTAGTGCAG”, the binding signal was 6070 fluorescence intensity (a.u.).
As for “TGAGCTGATTGATCGTCTGAAGGGTGTCTGATTGTCAAGTCGGAGTCACCTAGTGCAG”, the binding signal was 52800 fluorescence intensity (a.u.).
Take “GATTAATTAATTATTATCCATTGTACACTTCGAAAATTGGCGGAGTCACCTAGTGCAG”: the binding signal is 60500 fluorescence intensity (a.u.).

The values above are taken from PMC7819943, “Rice protein-binding microarrays: a tool to detect cis-acting elements near promoter regions in rice”.
